LYPLA2 inh = LYPLA2 inhibitors, primary screen, counter-screen for PME1 inhibitor project, biochemical, fluorescence polarization, FP-Rh probe ABPP | AID 2177, 2009 | Acyl-protein thioesterase 2 (Homo sapiens), O95372 | recombinant LYPLA2 | 320,000 tested, 0.38% active | inhibition, % at 5.9 µM;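 active = inhibition above the screen-wide mean plus 3 SD, limit set per campaign, cut at about 26% in these data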
Target sequence (O95372 whole entry, looked up): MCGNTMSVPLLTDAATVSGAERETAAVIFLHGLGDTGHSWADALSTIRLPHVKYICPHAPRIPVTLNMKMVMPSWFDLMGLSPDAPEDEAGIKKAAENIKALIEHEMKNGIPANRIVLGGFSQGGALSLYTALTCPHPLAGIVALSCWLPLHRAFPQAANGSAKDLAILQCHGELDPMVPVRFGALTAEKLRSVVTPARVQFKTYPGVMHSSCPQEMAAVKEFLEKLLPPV
Fam108B inh = mouse Fam108B serine hydrolase inhibitors, primary screen, counter-screen for RBBP9 inhibitor project, biochemical, fluorescence polarization. recombinant Fam108B, FP-Rh probe fluorescence polarization. inhibition, % at 9.51 µM. 300,000 tested, 0.33% active;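 active = inhibition above the screen mean inhibition plus 3 SD, computed separately per campaign, cut at about 18% in these data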;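 also: inhibitors lower polarization as less probe binds the enzyme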
GSTO1 counter = inhibitors of recombinant GSTO1, primary screen, counter-screen for RBBP9 inhibitor project, biochemical, fluorescence polarization | activity-based probe fluorescence polarization | inhibition, % at 5.96 µM | 300,000 tested, 1.1% active;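 active = inhibition above the campaign mean inhibition plus 3 SD, cut at about 35% in these data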
Target sequence (P78417 whole entry, looked up): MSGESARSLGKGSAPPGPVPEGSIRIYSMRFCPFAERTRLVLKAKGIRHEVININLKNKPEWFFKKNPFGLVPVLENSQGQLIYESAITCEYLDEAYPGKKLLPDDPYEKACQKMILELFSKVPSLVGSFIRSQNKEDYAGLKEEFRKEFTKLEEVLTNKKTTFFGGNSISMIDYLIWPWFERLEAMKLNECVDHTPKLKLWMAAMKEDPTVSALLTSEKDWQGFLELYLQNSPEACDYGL
PAD4 FP inh = human PAD4 inhibitors, primary screen, biochemical, fluorescence polarization, 1536-well format; recombinant PAD4, RCA probe fluorescence polarization; inhibition, % at 6.36 µM; 330,000 tested, 0.41% active; AID 485272, 2010;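 active = percent inhibition above a cutoff equal to the mean of all tested compounds plus 3 SD, cut at about 15% in these data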
LYPLA1 inh = LYPLA1 inhibitors, primary screen, counter-screen for PME1 inhibitor project, biochemical, fluorescence polarization, FP-Rh probe ABPP | AID 2174, 2009 | recombinant LYPLA1 | 320,000 tested, 0.16% active | inhibition, % at 5.9 µM;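 active = inhibition above the mean of all tested compounds plus 3 SD, set per campaign, cut at about 14% in these data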;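 also: inhibitors block serine hydrolase probe labeling of LYPLA1 so polarization falls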
PME-1 inh = PME-1 inhibitors via competitive probe labeling, primary screen, biochemical, fluorescence polarization, FP-Rh probe, HTS; recombinant PME-1; inhibition, % at 5.9 µM; 320,000 tested, 0.53% active; AID 2130, 2009;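 active = inhibition above the campaign mean of all compounds plus 3 SD, cut at about 26% in these data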;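 also: competitive labeling of PME-1 active site by serine hydrolase directed probe; inhibitors block probe labeling so polarization falls and inhibition rises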
Of the large screens only hits and unclear results are named; the others gave an inactive call. Compounds with a hit are over-represented: about 1.8% of the library has one in this group of screens.

O=C(Nc1nc2cc3c(cc2s1)OCCO3)c1cccs1	none
CCCN(CCC)CCCNC(=O)c1cn(CC)c2ccc(S(=O)(=O)N3CCc4ccccc4C3)cc2c1=O	none
O=C(N/N=C/c1c[nH]c2ccccc12)C1CC1(c1ccccc1)c1ccccc1 (centres undefined)	PME-1 inh 31
N#C/C(=C\c1cccc(Oc2ccccc2)c1)C(=O)N1CCOCC1	none
O=c1cc(-c2c(F)c(F)c(F)c(F)c2F)oc2c(F)c(F)c(F)c(F)c12	PAD4 FP inh 46
CCCCN(C)CCCNC(=O)c1cn(CC)c2ccc(S(=O)(=O)N3CCc4ccccc4C3)cc2c1=O	PME-1 inh 40
CCc1ccc(NC(=O)Nc2cccs2)cc1	PME-1 inh 34
Cc1ccc(NC(=O)CN2C(=O)S/C(=C\c3cccn3-c3cccc(C(=O)O)c3)C2=O)c(C)c1	LYPLA2 inh 30.2
O=C(CSc1nnc(-c2ccccn2)n1Cc1ccco1)c1ccc(Cl)cc1	GSTO1 counter 35
COc1ccc(Nc2cnn(-c3nc4ccccc4s3)c(=O)c2Cl)cc1	PME-1 inh 29
N#Cc1cccc(N=Cc2c(O)ccc3ccccc23)c1	GSTO1 counter 38
Cc1cccc(C)c1NS(=O)(=O)c1ccc(NC(=O)c2ccc(Cl)c([N+](=O)[O-])c2)cc1	PME-1 inh 33.3
CSc1ccc(/C=C/C(=O)OCC(=O)NCC2CCCO2)cc1 (centres undefined)	none (no result: Fam108B inh, GSTO1 counter)
S=c1[nH]nc(-c2cc(-c3ccccc3)n[nH]2)n1/N=C/c1ccc(Cl)cc1	none
O=C(c1ccc(S(=O)(=O)Nc2ccccc2F)cc1)N1CCN(c2ccccc2O)CC1	none
O=C(NC(=S)Nc1ccccc1)c1ccc(Br)o1	none
O=C(O)CCCNc1cc(N2CCC3(CC2)OCCO3)c2noc3c2c1C(=O)c1ccccc1-3	Fam108B inh 34.6, GSTO1 counter 53.5, PAD4 FP inh 17.7
COc1ccccc1NC(=O)CCC(=O)Nc1nnc(C(F)(F)F)s1	PME-1 inh 88.5
Cc1ccc(C(=O)NC(=C(Cl)Cl)S(=O)(=O)c2ccccc2)cc1	GSTO1 counter 39.3
CCNCc1ccc(OCc2ccccc2F)c(OC)c1	none
CCOC(=O)N1CCN(c2cc(NCCC(=O)O)c3c4c(onc24)-c2ccccc2C3=O)CC1	GSTO1 counter 59.8
N#C/C(=C\c1cccc(O)c1)C(=O)Nc1ccc2c(c1)OCCO2	none
Cc1ccccc1OCC(=O)NC(=S)Nc1cccc2cc(O)ccc12	PME-1 inh 28.4
Cc1ccccc1-c1noc(-c2ccccc2C(=O)NCC2CCCO2)n1 (centres undefined)	none
Cc1ccc(S(=O)(=O)c2nc(Cc3ccccc3)oc2N2CCOCC2)cc1	none (no result: Fam108B inh, GSTO1 counter)
CCCC(=Nc1ccccc1)C1=C(O)C(C(=O)OC)C(C)(C)CC1=O (centres undefined)	none
CCCCc1ccc(N2C(=NC(=O)C3CCCO3)SC3CS(=O)(=O)CC32)cc1 (centres undefined)	none
COc1ccc(/C=N/Nc2cc(C)nc(-n3nc(C)cc3C)n2)cc1	PME-1 inh 33
Cc1ccc(S(=O)(=O)N2CCCCC2)cc1NC(=O)COC(=O)c1ccc2c(c1)OCO2	PME-1 inh 40.3
C=CCn1c(CCC(O)COCCC)n[nH]c1=S (centres undefined)	none
CN(CC(=O)NNC(=O)CCNS(=O)(=O)c1ccccc1)S(=O)(=O)c1ccc(Cl)cc1	none
Cc1ccc(C)c(NC(=O)COC(=O)c2cc3ccccc3oc2=O)c1	PME-1 inh 27.4 (no result: Fam108B inh, GSTO1 counter)
Cc1cc(C(=O)OCC(=O)Nc2cc(S(=O)(=O)N(C)C)ccc2C)c2ccccc2n1	PME-1 inh 28.3
CCn1c(C)c(/C=N/Nc2nc3ccccc3s2)c2ccccc21	PME-1 inh 35

Assay outcomes from PubChem.
